TDP1 block: qHTS Assay for Inhibitors of Tyrosyl-DNA Phosphodiesterase (TDP1) | Tyrosyl-DNA phosphodiesterase 1 (Homo sapiens), Q9NUW8 | AID 485290, 2010 | Potency, µM (titrated, usually from 130 µM), without a hit: at the top dose activity change, negative = inhibition, hits mostly inhibitors | recombinant TDP1, AlphaScreen DNA substrate cleavage | actives 0.28% (n = 350,000); also: nearly all actives have a fitted effect of over 40% in size
Target sequence (Q9NUW8 whole entry, looked up): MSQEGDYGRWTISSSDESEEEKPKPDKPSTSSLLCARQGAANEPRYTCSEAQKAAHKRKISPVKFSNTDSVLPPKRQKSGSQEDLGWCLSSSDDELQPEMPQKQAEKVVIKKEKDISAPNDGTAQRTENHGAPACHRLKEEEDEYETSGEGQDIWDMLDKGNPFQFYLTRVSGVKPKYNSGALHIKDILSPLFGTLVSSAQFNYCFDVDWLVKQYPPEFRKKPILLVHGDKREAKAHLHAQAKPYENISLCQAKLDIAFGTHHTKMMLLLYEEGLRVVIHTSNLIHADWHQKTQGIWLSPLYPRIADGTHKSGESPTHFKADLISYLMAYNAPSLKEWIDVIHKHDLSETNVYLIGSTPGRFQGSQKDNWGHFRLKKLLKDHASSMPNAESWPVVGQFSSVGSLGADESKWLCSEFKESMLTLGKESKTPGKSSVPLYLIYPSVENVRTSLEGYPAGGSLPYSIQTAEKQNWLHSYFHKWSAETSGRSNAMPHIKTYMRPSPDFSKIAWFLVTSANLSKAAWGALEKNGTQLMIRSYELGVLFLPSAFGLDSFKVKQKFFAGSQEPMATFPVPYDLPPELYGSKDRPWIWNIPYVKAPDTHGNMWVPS
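Recombinant human Tdp1 (E. coli-expressed, 1 nM final) preincubated with compounds 15 min at room temperature, then 5'-biotin/3'-phosphotyrosine-FITC DNA substrate (15 nM final) added for 5 min. AlphaScreen beads (10 ug/ml final) added 10 min; cleavage lowers signal.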
TDP1 cell noCPT: qHTS for Inhibitors of human tyrosyl-DNA phosphodiesterase 1 (TDP1): qHTS in cells in absence of CPT | DT40 Tdp1-/- hTDP1 cells, no CPT, ATP luminescence, 48 h | Potency, µM (titrated, usually from 46.2 µM), for the others: at the top dose activity change, negative = growth inhibition, hits mostly inhibitors | actives 15% (n = 420,000) | AID 686978, 2013; also: nearly all actives have a fitted effect of over 55% in size
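Stably hTDP1-transfected Tdp1-null chicken DT40 cells were treated with library compounds minus camptothecin and grown for at least 48 hr at 37 °C, after which cellular ATP was quantified by luminescence.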
Gal4-VP16 FLuc: VP16 counterscreen qHTS for inhibitors of ROR gamma transcriptional activity; Potency, µM (series often up to 53.6 µM), inactives show at the top dose activity, negative = inhibition, most hits filed as inhibitors; Drosophila S2 Gal4-VP16 UAS-luciferase, luminescence, 20 h; AID 2546, 2010; actives 3.5% (n = 310,000);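 also: Gal4-VP16 expression switched on by copper sulfate through the metallothionein promoter; nearly all actives have a fitted effect of over 50% in size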
TDP1 cell CPT: qHTS for Inhibitors of human tyrosyl-DNA phosphodiesterase 1 (TDP1): qHTS in cells in presence of CPT | Potency, µM (titrated, usually from 46.2 µM), for the others: at the top dose activity change, negative = growth inhibition, hits mostly inhibitors | AID 686979, 2013 | chicken DT40 Tdp1-/-;hTDP1 cells + 20 nM CPT, ATP luminescence, 48 h | actives 12% (n = 420,000); also: nearly all actives have a fitted effect of over 55% in size
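Cell growth measured by CellTiter-Glo luminescence after a minimum 48 h, 37 C compound exposure with 20 nM CPT in Tdp1-knockout DT40 cells stably expressing hTDP1, seeded 400/well; qHTS titration format.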
RORg inh: qHTS for inhibitors of ROR gamma transcriptional activity. actives 5.4% (n = 310,000). AID 2551, 2010. Potency, µM (titrated, usually from 53.6 µM), for the others: at the top dose activity change, negative = inhibition, actives largely listed as inhibitors. Nuclear receptor ROR-gamma (Mus musculus), P51450. Drosophila S2 Gal4-RORgamma UAS-luciferase reporter, 20 h; also: nearly all actives have a fitted effect of over 60% in size
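ROR gamma transcriptional activity was tracked as Gal4-UAS luciferase output in stably transfected Drosophila Schneider cells, with compound added 1 hr before 700 uM copper sulfate induction and a 20 hr ambient-temperature incubation.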
Numbers without * were called inactive; ? = inconclusive; . = not tested or not shown; [ ] = another dose, or the depositor's remark. In the library only some 19% were active in any assay of this set; here they are far more common. Calls follow the shape of the dose curve; as a rule, active = well fitted curve in the direction sought with a large enough effect; inconclusive = small, poorly fitted or top-dose-only effect, or another doubt; inactive = no such curve, though single readings can be large; an effect the other way counts as inactive or inconclusive. % is scaled to controls: 0 for no effect and ±100 for the full control effect; potency is read from the fitted curve at half-maximal effect.

SMILES	TDP1 block	TDP1 cell noCPT	Gal4-VP16 FLuc	TDP1 cell CPT	RORg inh
COc1ccc(C(CNC(=O)COc2ccc(C)c(C)c2)N2CCCCC2)cc1 (stereo not given)	2%	?	-5%	23µM*	-13%
CC(Sc1nc(N)cc(=O)[nH]1)C(=O)Nc1cccc(Cl)c1 (stereo not given)	-5%	-19%	-10%	8%	?
COc1ccccc1N1CCN(CC(=O)c2c(C)n(C)c3ccccc23)CC1	1%	?	-8%	?	-22%
Cc1ccc2c(=O)cc(C(=O)Nc3ccc(S(=O)(=O)Nc4nc(C)cc(C)n4)cc3)oc2c1	4%	-26%	.	-9%	.
CCN(CC)c1sc(S(=O)(=O)c2ccccc2)nc1S(=O)(=O)c1ccc(C)cc1	5%	15µM*	.	?	.
N=C(N)SCc1ccc(Cl)cc1Cl	11%	18µM*	2%	23µM*	0%
CN(C)c1ccc(C(=O)Nc2cccc(-c3nc4cccnc4s3)c2)cc1	9%	10µM*	.	5.8µM*	.
COc1ccc(Cl)cc1NC(=O)c1c(NCc2ccc(C)o2)sc2c1CCCCC2	-1%	15µM*	.	9.2µM*	.
CC(C)Cn1c(N)c(C(=O)CSc2nc3ncc(Cl)cc3[nH]2)c(=O)n(C)c1=O	-14%[0.505 µM]	16µM*	.	?	.
COc1ccc(OC)c(/C=N\NC(=O)c2c(C)nc3cc(C)ccn23)c1	.	-3%	8%	11%	-5%[1.91 µM]
S=c1[nH]ccn1Cc1ccccc1	3%	-14%	?	?	11µM*
Cc1ccc(NC(=O)c2ccc3c(c2)CCN3S(C)(=O)=O)cc1	.	-12%	.	?	.
CC(C)C[C@H]1CN(CCCC[C@H]2CNC(=O)C(=O)N2Cc2ccccc2)C(=O)C(=O)N1CC1CCCCC1	.	-25%	.	-14%	.
CCOc1cc(CNS(=O)(=O)c2cn(C)cn2)cc(OCC)c1OCC	2%	27%	1%	-8%	-13%
CCN1CCN(c2cc(C)c3cc(NC(=O)c4ccncc4)ccc3n2)CC1	1%	?	-6%	?	-10%
CCc1nc2c(cnn2-c2ccc(Cl)cc2)c(=O)n1-c1ccc(OC)c(Cl)c1	5%	?	.	?	.
O=C(O)COc1ccc(/C=N/n2c(COc3ccccc3)nc3ccccc3c2=O)cc1	3%	?	4%	-24%	13%
CCOc1cccc2cc(C(=O)NCc3ccc(F)cc3)c(=N)oc12	2%[56.1 µM]	23µM*	-7%	?	-4%
CC1(C)CC(=O)C(C(C#Cc2ccccc2)C2=C(O)CC(C)(C)CC2=O)=C(O)C1	-6%	9.2µM*	-63%	6.5µM*	?
COC(=O)N/N=C/C1=C[N+](=O)c2ccccc2[N+]1=O	-14%[56.1 µM]	.	8%	.	19%
O=C(NCCc1cccc(C(F)(F)F)c1)C1CCC(=O)N(Cc2ccc(Cl)cc2)C1 (stereo not given)	5%	-22%	4%	?	1%
CSc1cccc(NC(=O)Nc2ccccc2OCc2cc(=O)n3cc(C)ccc3n2)c1	0%	21µM*	.	23µM*	.
O=C(c1ccc(S(=O)(=O)c2ccc(F)cc2)c([N+](=O)[O-])c1)N1CCCCCC1	0%	2.3µM*	?	3.3µM*	?
Cc1ccc(-c2nc3ccccn3c2NCc2ccc3c(c2)OCO3)cc1	10%	?	-3%	21µM*	-1%
O=C(O)c1[nH]c2ccccc2c1C(c1cc(Cl)cc([N+](=O)[O-])c1O)c1c(C(=O)O)[nH]c2ccccc12	.	-2%	1%	5%	5%
Cc1c(C)n(Cc2ccc(F)cc2)c2ccc(C(=O)N3CCN(c4ccc(F)cc4)CC3)cc12	5%	23µM*	.	21µM*	.
CC(CN1C(C)CCCC1C)OC(=O)c1ccc(Cl)cc1 (stereo not given)	2%	1%	3%	-2%	16%
Cc1ccc(/C=C/S(=O)(=O)NCC(=O)OCC(=O)Nc2ccc(C(=O)N(C)C)cc2)cc1	4%	19%	.	-2%	.
